Where “and” joins values, the source holds several entries; their conditions need not be identical. Equal values may be shown once. Results filed as inconclusive are left out. Some compounds were tested as several samples or in several runs, with calls that do not always agree. Calls of active or inactive are those of the source. The calls were made as follows, unless noted: active = hit-call score of the fitted dose curve at least 0.9, where 1 is the maximum; inactive = score below 0.9.

Our source for the AC50 and outcome values is PubChem BioAssay (EPA / NIEHS).

Read-out in test [1]: Thyroid Hormone Responsive (THRSP), THRSP (gene 7069)
Description: LTEA_HepaRG_THRSP: Life Technologies and Expression Analysis (LTEA) Assay for Thyroid Hormone Responsive (THRSP) using HepaRG (AID 2283536). The settings on record: mRNA level, 48 h; actives raise or lower the signal. The method, boiled down:
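Differentiated human HepaRG cells were exposed in duplicate for 48 h in serum-free induction medium to eight concentrations (top 100 uM, half-log steps, 0.5% DMSO). Expression was quantified by TaqMan qRT-PCR, normalized to ACTB, GAPDH and POLR2A, with bidirectional fitting against DMSO.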

Read-out in test [2]: Cellular tumor antigen p53 (Homo sapiens) (UniProt P04637)
Description: LTEA_HepaRG_TP53: Life Technologies and Expression Analysis (LTEA) Assay for Tumor Protein P53 (TP53) using HepaRG (AID 2283537). The conditions noted are these: mRNA level, 48 h; actives raise or lower the signal. The method, boiled down: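 Differentiated HepaRG cells in serum-free induction medium exposed 48 h in duplicate to 8 half-log concentrations, top 100 uM, 0.5% DMSO. TP53 mRNA by TaqMan qRT-PCR (Fluidigm), normalized to ACTB, GAPDH, POLR2A; fitted bidirectionally versus DMSO.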

Read-out in test [3]: UDP glucuronosyltransferase (UGT1A1), UGT1A1 (gene 54658)
Description: LTEA_HepaRG_UGT1A1: Life Technologies and Expression Analysis (LTEA) Assay for UDP glucuronosyltransferase (UGT1A1) using HepaRG (AID 2283538). The conditions noted are these: mRNA level, 48 h; actives raise or lower the signal. Summed up:
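Human liver HepaRG cultures receive test chemical for 48 h, up to 100 uM in 0.5% DMSO, with phenobarbital induction controls. UGT1A1 mRNA is measured by qRT-PCR and normalized to ACTB, GAPDH and POLR2A.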

Read-out in test [4]: UDP glucuronosyltransferase (UGT1A6), UGT1A6 (gene 54578)
Description: LTEA_HepaRG_UGT1A6: Life Technologies and Expression Analysis (LTEA) Assay for UDP glucuronosyltransferase (UGT1A6) using HepaRG (AID 2283539). The conditions noted are these: mRNA level, 48 h; actives raise or lower the signal. Summed up:
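Expression was quantified by TaqMan qRT-PCR on Fluidigm arrays with ACTB/GAPDH/POLR2A normalization and bidirectional fitting against 0.5% DMSO. HepaRG cells (~100,000/well) were treated in duplicate for 48 h at eight half-log concentrations up to 100 uM in serum-free induction medium.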

Read-out in test [5]: X-box binding protein 1 (XBP1), XBP1 (gene 7494)
Description: LTEA_HepaRG_XBP1: Life Technologies and Expression Analysis (LTEA) Assay for X-box binding protein 1 (XBP1) using HepaRG (AID 2283540). The settings on record: mRNA level, 48 h; actives raise or lower the signal. Summed up:
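XBP1 transcript by qRT-PCR (housekeeping-normalized: ACTB, GAPDH, POLR2A) after 48 h chemical treatment of HepaRG cells, 8-point half-log series topping at 100 uM, vehicle 0.5% DMSO. Gain and loss of signal fitted relative to DMSO.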

Test [6] is described as follows: LTEA_HepaRG_LDH_cytotoxicity: Cytotoxicity Assessment in the Life Technologies and Expression Analysis (LTEA) Assay (AID 2283563; active = hit-call score of the fitted dose curve at least 0.9, where 1 is the maximum;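 as to AC50: LDH activity released into spent culture medium as a marker of cell death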). The method, boiled down:
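LDH release into culture medium read after 48 h chemical treatment of HepaRG cells. Duplicate wells, eight-point half-log series topping at 100 uM, 0.5% DMSO vehicle and baseline.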

Test [7] is described as follows: TOX21_p53_BLA_p2_viability: Viability Assessment in the Tox21 HCT-116 p53 Agonism Beta-lactamase Assay, Phase 2 (AID 2283591; active = hit-call score of the fitted dose curve at least 0.9, where 1 is the maximum;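 also: compound exposure lasted 16 h at 37 °C; actives lower the ATP signal meaning cytotoxicity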). The method, boiled down: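 HCT-116 p53-bla cells (4000/well) rested 5 h at 37C, then received compounds in DMSO (217-fold dilution) for 16 h at 37C, 5% CO2. After the CCF4 read, CellTiter-Glo was added; ATP luminescence was read after 30 min at room temperature.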

Test [8] addresses Cellular tumor antigen p53 (Homo sapiens) (UniProt P04637). Description: TOX21_p53_BLA_p2_ratio: Tox21 HCT-116 p53 Agonism Beta-lactamase Assay, Ratio, Phase 2 (AID 2283592; active = hit-call score of the fitted dose curve at least 0.9, where 1 is the maximum). The method, boiled down:
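Gain-of-signal p53 agonism was scored from the beta-lactamase FRET ratio (460/530 nm, 405 nm excitation) in HCT116 cells treated 16 h at 37C, 5% CO2, with DMSO serving as negative control and baseline.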

Test [9] is described as follows: TOX21_p53_BLA_p3_viability: Viability Assessment in the Tox21 HCT-116 p53 Agonism Beta-lactamase Assay, Phase 3 (AID 2283593; active = hit-call score of the fitted dose curve at least 0.9, where 1 is the maximum;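 also: cells exposed to compound for 16 h before reading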). The method, boiled down: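 HCT-116 cells (4000/well) rested 5 h at 37C, then got DMSO compounds by pin tool (217-fold dilution) for 16 h at 37C, 5% CO2. After the bla read, CellTiter-Glo was added and luminescence read at 30 min, room temperature.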

A short description of test [10]: ATG_XTT_Cytotoxicity: Cytotoxicity Assessment in the Attagene TRANS-FACTORIAL HepG2 Assay (AID 2283584; active = hit-call score of the fitted dose curve at least 0.9, where 1 is the maximum). Summed up:
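Viability endpoint from XTT after 24 h chemical exposure of reporter-transfected human HepG2 liver cells; signal loss fitted relative to DMSO negative control.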

Cellular tumor antigen p53 (Homo sapiens), sequence (P04637 whole entry, looked up): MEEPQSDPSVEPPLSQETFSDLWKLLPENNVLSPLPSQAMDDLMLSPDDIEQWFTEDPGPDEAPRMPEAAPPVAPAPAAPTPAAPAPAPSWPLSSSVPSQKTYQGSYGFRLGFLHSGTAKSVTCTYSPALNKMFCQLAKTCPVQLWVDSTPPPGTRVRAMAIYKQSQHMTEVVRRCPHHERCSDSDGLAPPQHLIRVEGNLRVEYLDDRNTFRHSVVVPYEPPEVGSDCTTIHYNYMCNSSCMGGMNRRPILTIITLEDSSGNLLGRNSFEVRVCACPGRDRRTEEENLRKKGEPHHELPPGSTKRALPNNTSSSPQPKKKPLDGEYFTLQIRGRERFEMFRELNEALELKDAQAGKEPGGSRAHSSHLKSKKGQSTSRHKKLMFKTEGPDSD

Turning to `CN/C(=N\[N+](=O)[O-])NCc1cnc(Cl)s1`, the AC50 in test [1] and in test [3] was 50 µM (active) in each case. Moreover, the result in [2], in [4], in test [5], in [6], in [7] and in test [8] was inactive.
As to `Clc1nc(Cl)nc(Nc2ccccc2Cl)n1`, the call in test [1], in test [2], in test [3], in test [4], in [5] and in [6] was inactive. Also, the compound was classed as inactive in [7] and in test [8].
`COCC(C)N(C(=O)CCl)c1c(C)csc1C` (stereo not drawn): the outcome in [1], in test [2], in [4], in test [5], in test [6] and in test [7] was inactive. Also, the outcome in [8] was inactive. In addition, in [3], the AC50 is 22.2 µM (active).
For the compound `Cc1cnc(C2=NC(C)(C(C)C)C(=O)N2)c(C(=O)O)c1` (stereo not drawn), the outcome in [1], in [2], in [3], in test [4], in [5] and in test [6] was inactive.
For `Cc1cc(C)nc(Nc2ccccc2)n1`, the result in test [1], in [2], in test [4], in test [5], in [6] and in test [7] was inactive. For the same compound, the result in test [8] was inactive. In [3], the AC50 was 68.6 µM (active).
Consider `CC(C)(C)C(=O)C(Oc1ccc(Cl)cc1)n1cncn1` (stereo not drawn), for which the results for the AC50 in [1] and in test [3] were 33 µM (active) and 6.35 µM (active), respectively. In addition, the result in test [2], in test [4], in test [5], in test [6], in test [7] and in test [8] was inactive. Further, the result in test [9] was inactive.
Turning to `O=C1C2CC=CCC2C(=O)N1SC(Cl)(Cl)Cl` (stereo not drawn), the AC50 in test [1] is 16.2 µM (active); in test [6], 74.5 µM (active); in test [7], 25.6 µM (active); in [8], 4.12 µM (active) and 7.62 µM (active). Further, the call in [2], in [3], in test [4], in test [5], in test [7] and in test [8] was inactive. For the same compound, in [9], the compound was classed as inactive.
Take `CN=C=S`: the call in [1], in test [2], in test [3], in test [4], in test [6] and in test [7] was inactive. The outcome in test [8] was inactive. In addition, the AC50 in test [5] was 17.3 µM (active).
Consider `Cn1c(-c2ccccc2)cc(-c2ccccc2)[n+]1C`, for which the AC50 in test [1] was 50 µM (active); in test [2] it was 86.5 µM (active); in test [3] it was 39.9 µM (active); in [4], 75.2 µM (active); in test [6], 66.1 µM (active); in test [8], 24.2 µM (active). Further, the compound was classed as inactive in test [5], in [7], in test [8] and in test [9].
`CCOc1nc(F)cc2nc(S(=O)(=O)Nc3c(Cl)cccc3Cl)nn12`: the call in [1], in test [2], in [3], in test [4] and in [5] was inactive.
As to `CSC(=O)c1c(C(F)F)nc(C(F)(F)F)c(C(=O)SC)c1CC(C)C`, the call in [1], in [2], in test [4], in [5], in test [10] and in test [7] was inactive. Moreover, the result in test [8] was inactive. Further, the figures for the AC50 in test [3] and in [6] were 11.7 µM (active) and 78.7 µM (active), respectively.
Turning to `CCC(C)n1c(=O)[nH]c(C)c(Br)c1=O` (stereo not drawn), the AC50 in test [1] was 18.5 µM (active); in [3], 5.95 µM (active); in [5] it was 30.5 µM (active). Also, the outcome in [2], in test [4], in test [6], in test [7] and in [8] was inactive.
Turning to `COC(=O)N(C(=O)N1CO[C@@]2(C(=O)OC)Cc3cc(Cl)ccc3C2=N1)c1ccc(OC(F)(F)F)cc1`, the AC50 in [1] was 40 µM (active); in test [3], 10 µM (active); in test [6], 60.5 µM (active); in test [8], 46.3 µM (active). In addition, the compound was classed as inactive in test [2], in test [4], in test [5], in test [7] and in [9].
On to `C=CCOC(=O)C(C)(C)OC(=O)c1cc(-n2c(=O)cc(C(F)(F)F)n(C)c2=O)ccc1Cl`, for which the compound was called inactive in test [1], in [2], in [4], in test [5], in test [6] and in test [7]. Besides, the result in test [8] was inactive. The AC50 in [3] was 23.1 µM (active).
For `CCN(CC)C(=O)C(C)Oc1cccc2ccccc12` (stereo not drawn), the call in test [1], in [2], in [4], in test [6], in test [10] and in test [7] was inactive. Also, the result in test [8] was inactive. For the same compound, the AC50 in test [3] was 12.9 µM (active); in [5], 50 µM (active).
Take `COC(=O)NC(=S)Nc1ccccc1NC(=S)NC(=O)OC`: the outcome in test [1], in test [2], in test [4], in test [5], in test [6] and in test [7] was inactive. Also, the result in test [8] was inactive. Moreover, the AC50 in [3] was 14.3 µM (active).
On to `COP(=S)(OC)SCn1nnc2ccccc2c1=O`, for which the result in [1], in test [2], in test [4], in test [5], in [6] and in [10] was inactive. The call in [7], in test [8] and in test [9] was inactive. For the same compound, the AC50 in [3] was 43.2 µM (active); in test [8], 73.9 µM (active).
